Measured values as given in PubChem BioAssay AID1012 (Sanford-Burnham Center for Chemical Genomics, 2008).
Out of some 200,000 compounds screened, about 520 (0.26%) were called active.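 Rule for the calls: active = tissue-nonspecific alkaline phosphatase inhibition above about 50% at 20 µM in the single-dose screen (limit read from the data); inactive = the rest.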 The sample as a whole holds a higher share of actives than the screen did.

target: Alkaline phosphatase, tissue-nonspecific isozyme (Homo sapiens) (UniProt P05186); assay: human TNAP enzyme inhibitors, primary screen, biochemical, luminescent, no phosphate acceptor, uHTS (AID 1012); details: purified TNAP, CDP-star luminescence, 30 min; at 20 µM; stronger effect = higher value;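 note: 0% = DMSO negative control and 100% = EDTA positive control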
Sequence (P05186 whole entry, looked up): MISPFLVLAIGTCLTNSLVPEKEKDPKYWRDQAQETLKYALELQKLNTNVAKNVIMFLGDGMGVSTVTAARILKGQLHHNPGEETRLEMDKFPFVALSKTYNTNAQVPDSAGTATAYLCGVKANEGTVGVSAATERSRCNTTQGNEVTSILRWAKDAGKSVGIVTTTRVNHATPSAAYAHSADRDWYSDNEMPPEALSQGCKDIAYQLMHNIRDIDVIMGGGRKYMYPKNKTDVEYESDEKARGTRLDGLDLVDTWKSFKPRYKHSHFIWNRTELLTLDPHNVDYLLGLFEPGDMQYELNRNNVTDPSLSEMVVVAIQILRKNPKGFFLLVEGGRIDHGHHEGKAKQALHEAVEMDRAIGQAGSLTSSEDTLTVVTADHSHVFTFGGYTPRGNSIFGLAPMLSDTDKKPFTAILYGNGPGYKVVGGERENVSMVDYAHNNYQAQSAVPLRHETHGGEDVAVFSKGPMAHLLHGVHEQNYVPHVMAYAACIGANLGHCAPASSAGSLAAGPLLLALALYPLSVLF

inhibition, inactive:
COc1ccc(-c2nc(CN3CCN(c4ncccn4)CC3)c(C)o2)cc1C -13.8%
CC(C)(C)C1CCC(=NNC(=O)c2ccc(Br)o2)CC1 (stereo unspecified) 4.2%
COC(=O)[C@H]1Cc2cnoc2C[C@]1(C)C(=O)O -8%
CCC(=O)Nc1cc(C(F)(F)F)ccc1N1CCCC1 -1.6%
c1nnc2c3c4c(sc3ncn12)CCC4 -10.6%
COc1ccc(N2C(=O)CNC2=S)cc1 -13.2%
CC(C)CCC(C)NC(=O)c1ccc2nccnc2c1 (stereo unspecified) -12.5%
CCC(C)NC(=O)CSC1=Nc2ccccc2C2=NC(CCC(=O)NCc3ccco3)C(=O)N12 (stereo unspecified) -11%
O=C(Cn1c(N2CCN(C/C=C/c3ccccc3)CC2)nc2ccccc21)c1ccccc1 5.4%
C=CCNC(=O)COC(=O)CNC(=O)c1cc(Cl)cc([N+](=O)[O-])c1 6.8%
CC(=O)NC(=S)NNC(=O)c1ccc(Br)cc1 -155%
CCCc1[nH]nc2c1C(c1ccc(Br)s1)C(C#N)=C(N)O2 (stereo unspecified) 1.9%
COc1ccc(C/C(N)=N/OC(=O)c2ccco2)cc1OC -7.5%
COCc1[nH]nc2c1C(C1C=CCCC1)C(C#N)=C(N)O2 (stereo unspecified) 14.2%
Cc1ccc(CN2CCN(Cc3cn(C)nc3-c3ccccc3)CC2CCO)o1 (stereo unspecified) -8.9%
Cc1ccc(NC(=O)c2sccc2C)cc1[N+](=O)[O-] -4.3%
S=c1[nH]nc(-c2cccs2)n1/N=C/c1cccs1 36.2%
CC1CCN(CC(=O)c2c[nH]c3ccccc23)CC1 -9.1%
O=C(COC(=O)/C=C/c1cn(-c2ccccc2)nc1-c1cccnc1)Nc1ccc(Cl)cc1Cl -8.8%
CN(c1ccccc1)S(=O)(=O)c1ccc(Cl)c(C(=O)OCC(N)=O)c1 -4.4%
CC(NC(=O)C(=O)N/N=C/c1ccc(Cl)cc1)c1ccccc1 (stereo unspecified) 3.3%
COc1ccc(Cc2n[nH]c(=S)n2NC(=O)Nc2ccc(C)cc2)cc1 -16.9%
CC1=NN(c2ccccc2)C(=O)C1C(=O)c1ccc([N+](=O)[O-])cc1 (stereo unspecified) -4.4%
CCOc1ccc(/C=N/OCC(=O)NCc2cccs2)cc1 2.3%
N/C(=N\OC(=O)c1ccc2c(c1)OCO2)c1ccc(Br)cc1 -7%
COc1ccccc1Cn1c(C)nnc1-c1cnn(C)c1N -14%
CCCC(c1nnnn1C(C)(C)C)N1CCN(Cc2ccccc2)CC1 (stereo unspecified) -1.2%
NS(=O)(=O)c1ccc(CNC(=O)c2ccc(Cl)cc2[N+](=O)[O-])cc1 -22.8%
COCCNC(=O)NC(=O)COC(=O)C1(c2ccc(Cl)cc2)CC1 -9.9%
CC(C)CNC(=S)Nc1ccc(F)cc1 -5.6%
COc1ccc(N2C(=O)CC(Nc3ccc(F)cc3)C2=O)c([N+](=O)[O-])c1 (stereo unspecified) -5.2%
Cc1cc2c(cc1C)[n+](C)cn2CC(O)COCC1CC=CCC1 (stereo unspecified) -9.6%
CCc1nnc(NC(=O)c2nc3nccc(C)n3n2)s1 -1.7%
C#CCOCCOCCOCCNc1nc(N2CCN(C(=O)[C@H](CCC(=O)O)n3cc(C(N)CO)nn3)CC2)nc(N2CCN(C(=O)[C@H](Cc3ccc(O)cc3)n3cc(C(N)[C@H](C)CC)nn3)CC2)n1 (stereo partly specified) -7.8%
CC(C)(C)C1CCC(OC(=O)CCC(=O)Nc2ccccc2)CC1 (stereo unspecified) -5.1%
CCOc1cc(/C=C(/C#N)c2ccc(Cl)cc2)cc(Cl)c1OCC(=O)O -8.1%
O=C(C(=O)N1CCc2ccccc2C1)N1CCc2ccccc2C1 -5.7%
CC(Oc1ccccc1)C(=O)Nc1oc(-c2ccco2)c(-c2ccco2)c1C#N (stereo unspecified) -18.5%
CC(C)C(=O)Nc1ccc2c3c(cccc13)CC2 -18%
Cc1[nH][nH]c(=O)c1C(c1ccc2c(c1)OCO2)c1c(C)[nH][nH]c1=O 45.5%
Cc1noc(/C=C/N(C)C)c1S(=O)(=O)N1CCCC(C(=O)NCc2ccco2)C1 (stereo unspecified) -12%
O=C(COC(=O)CSc1nnc(-c2ccc(Cl)cc2)o1)Nc1cc(Cl)cc(Cl)c1 -10.5%
CCOc1ccc2nc(C(=O)N3CCCC(C)C3)sc2c1 (stereo unspecified) 1.7%
CCC(C(=O)Nc1ccc2c(c1)OCCO2)c1ccccc1 (stereo unspecified) -22.2%
CCCCC(CC(C)O)c1n[nH]c(=S)n1-c1ccccc1 (stereo unspecified) -23.2%
O=C(Cc1ccccc1)Nc1cccc(C(=O)N/N=C/c2ccco2)c1 -4.3%
CCN(c1ccccc1)S(=O)(=O)c1cccc(C(=O)O)c1 -2.9%
C=CCN(Cc1nc(-c2cc(OC)c3c(c2)OCO3)oc1C)C1CCS(=O)(=O)C1 (stereo unspecified) -9.3%
CN(C(=O)CSc1nncc2ccccc12)C1CCCCC1 -7.3%
CC(C)(C)C(=O)N1CCC[C@@]1(CO)C(=O)O -10.8%
O=C(c1ccc(OC2CCN(Cc3ccccn3)CC2)cc1)N1CCCCCC1 -6%
NNC(=O)c1ccc(Cl)cc1Cl -3.9%
COc1ccccc1Oc1nc(-c2cccnc2)nc2ccccc12 -4.1%
Cc1cc(OCC(=O)NC2CCN(C)CC2)ccc1[N+](=O)[O-] -25.3%
CC(=O)NC(Cc1ccccc1)C(=O)NC1CCN(c2ncccc2[N+](=O)[O-])CC1 (stereo unspecified) -1.2%
CCOC(=O)c1cc2c(=O)[nH]c(C(Cl)(Cl)Cl)nc2o1 -11%
Cc1cc(C)n2nc(SCC(=O)NC(=O)NCc3ccco3)nc2n1 -9.4%
Cc1ccc(NC(=O)C2CCCN(S(=O)(=O)c3c(C)noc3C)C2)c(C)c1 (stereo unspecified) -3.2%
C/C(CC(=O)N1CCN(C=O)CC1)=N\NC(=O)c1ccc(Br)cc1 0.3%
COc1cc(CNc2ncn[nH]2)ccc1OCc1ccccc1C -67%
COc1ccccc1NC(=O)C1=C(C)Nc2nc3ccccc3n2C1c1cccs1 (stereo unspecified) -6.2%
CCCN(CC1COc2ccccc2O1)C(=S)Nc1ccc(C)cc1 (stereo unspecified) -16%
COc1cccc(NC(=S)NC(=O)c2c(Cl)c(C)nn2C)c1 12.5%
c1ccc2c(NC3C4CC5CC(C4)CC3C5)nc(N3CCOCC3)nc2c1 (stereo unspecified) -15.9%
O=C(NNC(=S)NC1CCCCC1)c1ccccc1Cl -122%
COc1ccc(/C=C2\SC(=N)N(c3ccc(F)cc3)C2=O)cc1 -8%
COc1ccc(C(=O)Nc2cccc(S(C)(=O)=O)c2)cc1 -11%
Cc1ccc(/C=N\n2c(-c3ccccc3)n[nH]c2=S)s1 29%
Cc1ccc(S(=O)(=O)N2CCC(C(=O)N[C@@H](C)C(=O)NCc3ccco3)CC2)cc1 -10%
COC1=CCC2([N+](=O)[O-])CN(CC(=O)O)CC1([N+](=O)[O-])C2 (stereo unspecified) -11.9%
Cc1cc(C)c(C#N)c(SCC(=O)NN2CC(=O)N(c3ccccc3F)CC2=O)n1 -6.4%
O=C(CO/N=C/c1ccc(OC(F)F)cc1)NCc1ccc(F)cc1 2.4%
CC1=CC2=NC(=O)CC(C)(C(=O)N(CC(=O)NC(C)(C)C)Cc3ccccc3)N2C=C1 (stereo unspecified) -13%
CCCOc1ccccc1-c1nc(SCCC(=O)O)n[nH]1 8.1%
CCCc1nc(SCC(=O)Nc2ccc(S(=O)(=O)N(C)C)cc2)c2ccccc2n1 17.6%
Cc1ccc(NC(=O)CN2CCCCC2)c2c1CC(C)(C)O2 -3%
O=C(/C=C/c1ccc(F)cc1)Nc1cccc(S(=O)(=O)Nc2cccc(C(F)(F)F)c2)c1 -9.4%
COc1ccc(C)cc1NC(=O)NCc1ccccn1 -12.1%
COc1ccc(OC)c(S(=O)(=O)Nc2cccc(-c3ccc4nncn4n3)c2)c1 -5.3%
O=C(Cn1c2[n+](c3ccc(C(F)(F)F)cc31)CCCCC2)Nc1c(F)cccc1F -6.3%
O=C(CSc1nc(O)c(Cc2ccccc2)c(=O)[nH]1)Nc1nc2c(s1)CCCC2 -7.1%
CC(=O)c1ccc(NC(=O)CSC(=S)N2CCCC2)cc1 -5.7%
CCOC(=O)C1=C(C)NC(=S)NC1c1cccs1 (stereo unspecified) -12.7%
Cc1[nH][nH]c(=O)c1C(c1ccc(-c2ccc(Cl)cc2)o1)c1c(C)[nH][nH]c1=O -57.7%
O=C1CSC(c2ccccc2)N1c1nc(-c2ccc(Cl)cc2Cl)cs1 (stereo unspecified) -10%
Cc1cs/c(=N\N=C\c2ccc(O)cc2)n1Cc1ccco1 -18.1%
CC(=O)N1C(C)c2ccccc2C(C)(C)CC12CCCCC2 (stereo unspecified) 2.5%
COc1ccc(Cn2c(-c3ccc(Cl)cc3)c[n+]3ccccc23)cc1 -2.5%
COc1ccc(-c2noc(CN(C)S(=O)(=O)c3ccc(C)cc3)n2)cc1 -8.5%

inhibition, active:
CCOc1ccc(C(c2c(C)[nH][nH]c2=O)c2c(C)[nH][nH]c2=O)cc1OCC 58.2%
CCS(=O)(=O)n1nc(-c2ccccc2)nc1SCc1ccccc1 61.1%
COc1ccc(-c2[nH]ncc2CN(C)Cc2cccnc2)c(F)c1 64.9%
CCc1[nH]nc(C(=O)N2CCCC(CNS(=O)(=O)c3cccs3)C2)c1C (stereo unspecified) 61.5%
CCS(=O)(=O)n1nc(-c2ccc(OC)cc2)nc1SC 66%
NS(=O)(=O)c1ccc(NC(=S)NC(=O)c2cccc(Br)c2)cc1 57.3%
CCCc1[nH]nc2c1C(C1CC=CCC1)C(C#N)=C(N)O2 (stereo unspecified) 50.5%
